The list is not random: actives were taken first. Their share in the collection is about 12%.
BAZ2B inh: qHTS Assay for Inhibitors of BAZ2B; hit rate 4.4% among 360,000; Potency, µM (titrated, usually from 114 µM), for inactives: top-dose activity change, negative = inhibition, hits mostly inhibitors; AlphaScreen BAZ2B-H3K14Ac peptide displacement; Bromodomain adjacent to zinc finger domain protein 2B (Homo sapiens), Q9UIF8; further: potency means the concentration at half of the fitted maximal effect; on the % scale 0 is the no-effect control and ±100 the full control effect; nearly all actives have a fitted effect of over 60% in size
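AlphaScreen displacement: compounds (up to 110uM) incubated 30 min at room temperature with a preformed 50 nM BAZ2B/50 nM biotinylated H3K14Ac peptide complex in PBS pH 7.4 with Tween-20. Donor and acceptor beads at 10 ug/mL final added, 20 min light-protected before reading.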
PI5P4Ka inh: qHTS for Inhibitors of phosphatidylinositol 5-phosphate 4-kinase (PI5P4K) | PI5P4Kalpha enzyme, ADP-Glo luminescence, 60 min; hits give low values | max response, % | hit rate 1.2% among 330,000 | AID 652105, 2013; active means max response of -50% or lower; inconclusive means between -30% and -50%; inactive means -30% or higher; further: value at the top dose of about 77 µM; on the % scale 0 is the no-effect control and ±100 the full control effect
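Compounds were pin-transferred onto PI5P4Kalpha and substrate in HEPES pH 7.4 buffer with EGTA, CHAPS and 5% DMSO. ATP (5 microM final) started the reaction, which ran 60 minutes at room temperature before ADP-Glo detection.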
JMJD2A Tudor inh: qHTS Assay for Inhibitors of JMJD2A-Tudor Domain; Lysine-specific demethylase 4A (Homo sapiens), O75164; hit rate 4.4% among 390,000; Potency, µM (series often up to 114 µM), for inactives: top-dose activity change, negative = inhibition, actives largely listed as inhibitors; AlphaScreen JMJD2A-Tudor / H3K4me3 peptide binding; AID 504339, 2011; further: potency means the concentration at half of the fitted maximal effect; on the % scale 0 is the no-effect control and ±100 the full control effect; nearly all actives have a fitted effect of over 50% in size
PLK1 PBD inh: qHTS for Inhibitors of PLK1-PDB (polo-like kinase 1 - polo-box domain): Primary Screen; Serine/threonine-protein kinase PLK1 (Homo sapiens), P53350; Plk1 PBD binding of FITC phosphopeptide, fluorescence polarization; Potency, µM, inactives show max response, negative = inhibition, usual class: inhibitors; hit rate 2.8% among 360,000; AID 720504, 2013; further: potency means the concentration at half of the fitted maximal effect; series mostly up to about 57 µM; on the % scale 0 is the no-effect control and ±100 the full control effect; nearly all actives have a fitted effect of over 65% in size
G9a inh: qHTS Assay for Inhibitors of Histone Lysine Methyltransferase G9a; Histone-lysine N-methyltransferase EHMT2 (Homo sapiens), Q96KQ7; G9a H3K9 monomethylation, AlphaScreen, 2 h; Potency, µM (highest dose often 102 µM), inactives show at the highest dose activity, negative = inhibition, actives largely listed as inhibitors; hit rate 8.8% among 350,000; AID 504332, 2011; further: potency means the concentration at half of the fitted maximal effect; on the % scale 0 is the no-effect control and ±100 the full control effect; nearly all actives have a fitted effect of over 75% in size
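Using a bead-based AlphaScreen, monomethylated H3K9 product from 2 h room-temperature reactions (G9a 20 nM, peptide 500 nM, SAM 20 uM) was detected with 0.5 ug/mL rabbit anti-H3K9me1 antibody.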
HP1b chromo inh: HTS for Inhibitors of HP1-beta Chromodomain Interactions with Methylated Histone Tails. Chromobox protein homolog 1 (Homo sapiens), P83916. AlphaScreen HP1-beta / biotin-H3K9me3 peptide binding. Potency, µM (titrated, usually from 114 µM), for inactives: at the highest dose activity change, negative = inhibition, hits mostly inhibitors. hit rate 0.56% among 390,000. AID 540317, 2011; further: potency means the concentration at half of the fitted maximal effect; nearly all actives have a fitted effect of over 70% in size
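Compound inhibition of the preformed complex between 50 nM HP1-beta and 50 nM biotinylated H3K9me3 peptide was read by AlphaScreen. Buffer was PBS pH 7.4 with 0.01% Tween-20. Incubations ran 30 min at room temperature, with 10 ug/mL donor/acceptor beads.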
Numbers without * were called inactive; ? = inconclusive; . = no result shown; [ ] = dose if it differs, or a comment. Unless noted, the call rests on the fitted dose curve; in most records, active means well fitted curve in the direction sought with a large enough effect; inconclusive means small, poorly fitted or top-dose-only effect, or another doubt; inactive means no such curve, though single readings can be large; an effect the other way counts as inactive or inconclusive.

SMILES	BAZ2B inh	PI5P4Ka inh	JMJD2A Tudor inh	PLK1 PBD inh	G9a inh	HP1b chromo inh
CCOC(=O)C1C(=O)CC(C)(O)C(C(=O)OCC)C1c1ccc(F)cc1 (centres undefined)	4%	.	-13%	1%	18%[59 µM]	33%
COc1ccc(C(=O)COC(=O)c2cccnc2Cl)c(OC)c1	50µM*	-75*	-29%	-4%	-29%	6%
O=C(CNC1CCCC1)Nc1cc(Cl)ccc1[N+](=O)[O-]	56µM*	-2	1µM*	0%	45µM*	40µM*
Cc1cc(C)cc(Oc2nc3c(C)cccn3c(=O)c2/C=C(\C#N)c2nc3ccccc3s2)c1	-3%	.	-8%	.	-49%[59 µM]	46%
CCOc1cc(N2CCOCC2)c(OCC)cc1NC(=O)C(C)C	-10%	3	-7%	-12%	58%[59 µM]	2%
COc1ccc(-c2csc(NC3CCCCC3)n2)c(OC)c1	-35%	8	?	?	45µM*	?
COC(=O)CN1C(=O)CSc2ccc(S(=O)(=O)Nc3c(C)cc(C)cc3C)cc21	-16%	.	-3%	.	-24%[59 µM]	21%
COc1ccc(OC)c(S(=O)(=O)N2CC=C(c3c(C)n(CC(=O)N4CCCC4)c4ccccc34)CC2)c1	?	.	-28%	.	?	19%
CCn1cc(C(=O)OCC(=O)Nc2cc(OC)cc(OC)c2)c(=O)c2ccc(C)nc21	1%	.	9%	.	10%[59 µM]	30%
CC(=O)N1CCc2cc(S(=O)(=O)NC(CC(C)C)C(=O)Nc3ccc(C(C)C)cc3)ccc21 (centres undefined)	.	.	-12%	.	-7%[59 µM]	27%
O=S(=O)(c1ccc(C(F)(F)F)cc1)N1CCN(c2nc(-c3ccccc3)nc3ccccc23)CC1	.	.	-9%	.	.	32%
O=c1c2ccc(Cl)cc2[nH]c(=S)n1CCCN1CCOCC1	-30%	-9	?	-20%	45µM*	15%
O=C(O)c1ccc(OCCn2ccnc2)cc1	79µM*	-7	?	-5%	?	17%
COc1ccc(CNC(=O)c2cc3ccccn3n2)cc1OC	-2%	.	-23%	.	2%[59 µM]	22%
Cc1ccc(CNC(=O)c2cc(S(=O)(=O)N3CCCCC3)cn2C)cc1	-6%	.	-23%	.	-19%[59 µM]	-4%[57 µM]
Cc1ccoc1C(=O)N1CCCCC1C(=O)O (centres undefined)	.	-21	-22%[11.4 µM]	15µM*	-41%	?
O=C(Cn1nnc2ccccc21)c1ccccc1	6%	-9	-2%	-5%	?	24%
S=c1[nH]ccc2ccccc12	.	7	-17%	?	.	28%
CCN(CC)CCNC(=O)c1[nH]c2ccc(OCc3ccccc3)cc2c1C	?	13	?	-1%	50µM*	?
CCCC(=O)Nc1nc2ccc(OC)cc2s1	30%	-2	-5%	5%	-33%	28%
O=C1C=CC(=Nc2ccc3c(c2)Cc2cc(F)ccc2-3)O1	.	-58*	?	?	.	?
Cc1cccc(C)c1NC(=O)C1c2cccc[n+]2CC(=O)N1Cc1cccs1 (centres undefined)	.	-6	-6%	-1%	50µM*	29%
N#Cc1ccc(Oc2cnccn2)cc1	-1%	3	-14%	2%	7%	12%
CN(c1ccccc1)S(=O)(=O)c1cccc(C(=O)Nc2ncn[nH]2)c1	?	-4	?	6%	24%	47%
CCC(c1nnc(SCC(=O)NCCc2ccc(Cl)cc2Cl)o1)N(C)C (centres undefined)	-4%	-3	-11%	27µM*	40µM*	11%
SMILES	BAZ2B inh	PI5P4Ka inh	JMJD2A Tudor inh	PLK1 PBD inh	G9a inh	HP1b chromo inh
CN1CCN(S(=O)(=O)c2cccc(C(=O)N(Cc3ccccc3)c3ccccc3)c2)CC1	.	2	-11%	-2%	.	-5%
Cc1ccc(Nc2nc(CSc3n[nH]c(N)n3)cs2)cc1	-33%	-11	?	-17%	?	-5%
Cc1ccc(NC(=O)CSc2nnc(NC(=O)CN3CCOCC3)s2)cc1	-37%	-2	?	-7%	-16%[12.7 µM]	19%
Cc1cccc(OCC(=O)N(Cc2ccccc2)c2c(N)n(Cc3ccccc3)c(=O)[nH]c2=O)c1	-5%	-14	-24%	-13%	-1%[59 µM]	28%
Cc1ccc(OCCC(=O)N(CCC(C)C)c2c(N)n(Cc3ccccc3)c(=O)[nH]c2=O)cc1	2%	-13	-10%	-10%	-1%	20%
O=C(NNc1nc(-c2ccccc2)cs1)c1ccc(F)cc1	-29%	-5	-19%	-3%	20µM*	18%
O=C1Nc2cc(C(=O)NCCCN3CCCC3)ccc2S/C1=C/c1cccc(Cl)c1	.	-51*	.	-10%	.	.
O=C(c1cccc(-n2cccc2)c1)N1CCN(S(=O)(=O)c2ccccc2Br)CC1	-33%	7	-21%	-1%	45µM*	-6%
O=C(CN1C(=O)C2C3C=CC(C3)C2C1=O)OCC(=O)c1ccc([N+](=O)[O-])cc1 (centres undefined)	2%	1	-13%	-5%	40µM*	9%
CC(=O)c1c(N2CCN(C)CC2)[nH]c(-c2ccccc2)nc1=S	?	1	79µM*	-12%	14%[0.0925 µM]	-4%
Cc1ccc(CNC(=O)c2ccc3c(c2)nc(C)n3-c2cccc(F)c2)cc1	-3%	.	-15%	.	10%[59 µM]	23%
O=C(NNC(=S)NCC1CCCO1)c1cccc(S(=O)(=O)N2CCOCC2)c1 (centres undefined)	-3%	-6	-10%	-18%	50µM*	20%
CN(C)c1ccc(/C=C2\CCC/C(=C\c3ccccc3)C2=O)cc1	?	25	?	-11%	3.5µM*	-16%
S=C(NCCCN1CCOCC1)Nc1ccc(Nc2ccccc2)cc1	?	0	-25%	?	45µM*	-11%
CCOC(=O)Cc1csc(NC(=O)Cc2ccc(Br)cc2)n1	-11%	-3	-12%	-12%	56µM*	-4%
